Among all 330,000 compounds or so, about 7,700 (2.3%) were called active. Inconclusive results (about 26%) are left out. Only a selection was taken, and actives are over-represented in it overall. A number with no mark means an inactive call. The call rests on the fitted dose curve; in most records, active means well fitted inhibition curve with a large enough effect; inconclusive means small, poorly fitted or top-dose-only effect, or effect the other way; inactive means flat fitted curve, though single readings scatter.
Assay: qHTS screen for small molecules that inhibit ELG1-dependent DNA repair in human embryonic kidney (HEK293T) cells expressing luciferase-tagged ELG1; further: nearly all actives have a fitted effect of over 55% in size
Details: HEK293T ELG1-luciferase reporter, luminescence, 16 h, DNA damage induced by 5-fluorouridine; series mostly up to 46.1 µM; activity change, negative = inhibition: at the top concentration
In short: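 HEK293T cells expressing luciferase-tagged ELG1 (2,000/well) received 5-Fluorouridine plus compound or DMSO for 16 hr at 37 °C. Luciferase was read by ONE-Glo luminescence after 30 min at room temperature.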
On the % scale 0 is the no-effect control and ±100 the full control effect; potency means the concentration at half of the fitted maximal effect.

| Compound | activity change, negative = inhibition | Potency |
| --- | --- | --- |
| Cc1ccn2c(=O)c(NC(=O)c3cccc4ccccc34)c(C)nc2c1 | – | 5.17 µM (active) |
| O=C1CCN(Cc2ccccc2)CCN1[C@H](CSc1ccccc1)c1ccccc1 | 26.6% | – |
| O=C(CN1CCc2ccccc2C1)Nc1cccc(S(=O)(=O)N2CCOCC2)c1 | -1.35% | – |
| COC(=O)[C@]1(CC(C)C)N[C@H](c2ccc(SC3CCCCC3)cc2)[C@@H]2C(=O)N(C)C(=O)[C@@H]21 | -17.4% | – |
| COc1ccccc1NC(=O)C1CCCN(c2cc(C)nc3ncnn23)C1 (centres undefined) | 1.9% | – |
| Cn1c(SCC(=O)N/N=C/c2ccc(O)c(O)c2)nc2ccccc21 | -9.45% | – |
| COC(=O)c1cnc(Nc2cc(C)ccc2OC)c2ccccc12 | -1.92% | – |
| CCCOc1ccc(C2=CSC3=NCCN23)cc1Cl | 5.39% | – |
| FC(F)(F)c1nc2ccccc2nc1N/N=C/c1ccc(Cl)cc1 | -5.61% | – |
| Nc1nc(-c2sc3nc4c(cc3c2N)CCCC4)nc(N2CCOCC2)n1 | – | 6.51 µM (active) |
| NC(=O)COC(=O)/C=C/c1ccc2ccccc2n1 | -4.5% | – |
| CCOCC(=O)Nc1sc2c(c1C(=O)OCC)CCCC2 | -28.6% | – |
| c1ccc(-n2nnnc2NC2CCCCCC2)cc1 | -0.841% | – |
| O=C(Cn1cnc2ccccc2c1=O)NCC1COc2ccccc2O1 (centres undefined) | -0.196% | – |
| Cc1cc(C(=O)Nc2c(C)nn(Cc3ccccc3)c2C)on1 | 3.72% | – |
| COc1ccc(-n2c(SCC(=O)Nc3sc4c(c3C#N)CCCC4)nnc2-c2ccc(O)cc2)cc1 | – | 18.4 µM (active) |
| CC(C)C(NC(=O)c1c(F)cccc1F)C(=O)NCc1ccncc1 (centres undefined) | -10.4% | – |
| O=C(CCc1nc(-c2ccccc2)no1)Nc1cccc(C(=O)NC2CC2)c1 | -26.2% | – |
| O=C(COC(=O)c1ccco1)Nc1ccc(Cl)cn1 | 23.5% | – |
| COc1ccc(S(=O)(=O)N2CCCCCC2)cc1NC(=O)Cc1ccc(OC)c(OC)c1 | – | 18.3 µM (active) |
| COc1cccc(NC(=O)CSc2nnc(C3CCCCC3)n2N)c1 | 19.8% | – |
| COc1ccc(OC)c(CNC(=O)Cn2nc(C)c3c(C)n(-c4ccc(C)cc4)nc3c2=O)c1 | – | 8.2 µM (active) |
| CCOC(=O)N1CCN(CC(=O)Nc2cc(C)nn2-c2nc3ccccc3s2)CC1 | – | 10.3 µM (active) |
| O=C(c1cc(C(=O)N2CCN(c3ccc(F)cc3)CC2)cc([N+](=O)[O-])c1)N1CCN(c2ccc(F)cc2)CC1 | – | 11.2 µM (active) |
| O=C1[C@@H](c2ccccc2)[C@@H](c2ccccc2)N1c1cccnc1 | 17.2% | – |

| Compound | activity change, negative = inhibition | Potency |
| --- | --- | --- |
| Cc1ccc(S(=O)(=O)N2[C@@H](c3ccccc3F)C(C(=O)O)=CC[C@H]2c2ccc(Cl)cc2)cc1 | 3.35% | – |
| CCN(CC)CCN1C(=O)C2C(C(=O)Nc3ccc(Br)cc3)C3C=CC2(O3)C1C(=O)NC1CCCCC1 (centres undefined) | 24.9% | – |
| CCOc1ccc(CC(=O)NC2CCN(Cc3ccccc3)CC2)cc1 | -9.53% | – |
| COC(=O)[C@@]12CCCN1[C@H](c1ccc(-c3ccc(F)cc3)c(OC)c1)[C@H]1C(=O)N(C)C(=O)[C@H]12 | -0.867% | – |
| Cc1ccc(Oc2nc(-c3ccccn3)nc3ccccc23)cc1 | – | 18.3 µM (active) |
| COc1ccc(C2(C)ON(c3ccccc3C(F)(F)F)C2=O)cc1 (centres undefined) | -20.7% | – |
| CCOc1ccccc1-c1cc(C(=O)N2CCOCC2)c2ccccc2n1 | -25.2% | – |
| CCC(=O)Nc1nc(C)c(C(=O)Nc2cccc(Cl)c2)s1 | 4.34% | – |
| COc1cc(S(=O)(=O)N2CCN=C2c2ccccc2)ccc1Cl | 12.4% | – |
| COc1ccc(S(=O)(=O)N2CCCCC2)cc1NC(=O)C1CC(=O)N(c2ccc3c(c2)OCCO3)C1 (centres undefined) | -20.1% | – |
| O=C(Nc1ccc(-c2csc(Nc3cccc(C(F)(F)F)c3)n2)cc1)c1cccc(C(F)(F)F)c1 | – | 10.3 µM (active) |
| CC(C)COc1ccc(C(=O)NNC(=O)CCC(=O)c2cccs2)cc1 | 0% | – |
| COc1ccc(S(=O)(=O)/N=C2\C=C(NS(=O)(=O)c3ccccc3)C(=O)c3ccccc32)cc1 | – | 23.1 µM (active) |
| COc1ccc(CNC(=O)COC(=O)C(CCSC)N2C(=O)c3ccccc3C2=O)cc1 (centres undefined) | 0% | – |
| Cc1cc(C(=O)OC(C)C(=O)Nc2cccc(S(=O)(=O)N3CCOCC3)c2)c(C)o1 (centres undefined) | -16.8% | – |
| CC(=O)c1sc(NC(=O)CCN2C(=O)C3CC=CCC3C2=O)nc1-c1ccccc1 (centres undefined) | -10.9% | – |
| COc1ccccc1CC(=O)NCCc1c[nH]c2ccccc12 | -6% | – |
| CCC(=O)Nc1ccc(S(=O)(=O)Nc2c(NC)c3ccccc3oc2=O)cc1 | -11.8% | – |
| Cn1c(=O)c2c(SCC(=O)NCC3CCCO3)nc(CC(C)(C)C)nc2n(C)c1=O (centres undefined) | -10% | – |
| Cn1c(=O)n(C)c2cc(S(=O)(=O)Nc3ccc(F)cc3)ccc21 | -1.4% | – |
| Cc1ccc(S(=O)(=O)Nc2ccc(F)c(S(=O)(=O)N3CCOCC3)c2)cc1 | -19.8% | – |
| CS(=O)(=O)c1ccc(Cl)c(NC(=O)COC(=O)c2cccc(S(=O)(=O)N3CCCC3)c2)c1 | -2.83% | – |
| FC(F)(F)c1nc(-c2ccccc2)ncc1-c1nnnn1-c1ccccc1 | – | 20.6 µM (active) |
| CC(Oc1cc2oc(=O)c3c(c2cc1Cl)CCCC3)C(=O)NCc1ccncc1 (centres undefined) | -16.7% | – |

From PubChem BioAssay AID504467 (National Center for Advancing Translational Sciences (NCATS), 2011)
